Some of the results follow. The source made the active and inactive calls. No stated cut-off is given here; in the data, active means activation above about 8.4%; inactive means the rest.
Target: Galanin receptor type 2 (Homo sapiens) (UniProt O43603)
Test: GALR2 agonists, retest of hits, confirmation, cell-based (AID 864);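 further: 0% = buffer-only vehicle wells and 100% = full reference agonist response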
Details: GALR2-expressing cells, agonist activation; at 5.6 µM; hits give high values

Chain of Galanin receptor type 2 (Homo sapiens) (O43603 whole entry, looked up): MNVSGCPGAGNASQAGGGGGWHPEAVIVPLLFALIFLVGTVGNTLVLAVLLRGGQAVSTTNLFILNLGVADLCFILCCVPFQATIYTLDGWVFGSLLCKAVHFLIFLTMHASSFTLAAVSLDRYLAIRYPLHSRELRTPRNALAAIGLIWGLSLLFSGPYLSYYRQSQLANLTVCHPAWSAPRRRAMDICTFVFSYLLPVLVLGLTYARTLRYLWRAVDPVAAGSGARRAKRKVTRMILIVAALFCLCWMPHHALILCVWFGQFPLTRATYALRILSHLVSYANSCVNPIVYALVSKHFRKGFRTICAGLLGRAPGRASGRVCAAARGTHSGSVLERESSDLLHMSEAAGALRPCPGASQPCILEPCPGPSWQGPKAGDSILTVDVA

activation, active:
CCCOc1ccc(C(=O)C(CCC(CNCC)C(=O)c2ccc(OCCC)cc2)CNCC)cc1 (stereo unspecified) 16%
CCOc1ccc2nc(Nc3nc4ccc(NC(C)=O)cc4s3)sc2c1 27.5%

activation, inactive:
COc1ccc(C(=O)CN2C(=O)NC(C)(c3ccc(C)cc3)C2=O)cc1OC (stereo unspecified) -0.91%
Cc1csc(NC(=O)c2ccc(-c3ccc(Cl)cc3Cl)o2)n1 -0.78%
CCN(C(=O)CSc1ncn[nH]1)c1cccc2ccccc12 -1.13%
OC(COc1cccc2ccccc12)CN1CCN(c2ccccn2)CC1 (stereo unspecified) -0.28%
O=c1oc2cc(O)ccc2cc1-c1ccc(F)cc1 2.23%
Cn1c(=O)oc2cc(S(=O)(=O)N3CCC(C(=O)Nc4ccc(OC(F)(F)F)cc4)CC3)ccc21 1.24%
CC(=O)Oc1ccc(C(C)=O)c2c1OCCO2 -0.99%
Fc1ccc(N2N=C(c3cccs3)CC2c2ccco2)c(F)c1 (stereo unspecified) 1.22%
O=C(NC(=S)Nc1ccc(NC(=O)c2cccs2)cc1)c1ccc([N+](=O)[O-])cc1 -0.89%
O=[N+]([O-])c1ccccc1SNc1ccccn1 -0.89%
Cc1ccc(CCC(=O)Nc2ncc(Cc3cc(Cl)ccc3Cl)s2)o1 7.28%
CC(=O)N(Cc1cccs1)C1CCOC(C)(C)C1 (stereo unspecified) -1%
CC1(C)CC(=O)C=C(NCCN2CCNCC2)C1 -1.05%
COCCN(CCOC)S(=O)(=O)c1ccc(C(=O)Nc2nc3c(s2)CCc2ccccc2-3)cc1 5.93%
C=CCN(CC=C)S(=O)(=O)c1ccc(C(=O)Nc2nc3c(s2)CCc2ccccc2-3)cc1 2.82%
O=C1COc2ccc(NC(=O)N3CCN(c4ccc(F)cc4)CC3)cc2N1 -0.98%
CC/C(C)=N/Nc1nc2sc3c(c2c(=O)[nH]1)CC(C)(C)OC3 -0.45%
COc1cc(SC#N)ccc1N=Cc1c(C)[nH]n(-c2ccc(C)cc2)c1=O 7.97%
COc1ccccc1N1N=C(c2cccs2)CC1c1ccccc1 (stereo unspecified) 6.34%
Cc1ccc(Cc2c(C)nc3nc(SCC(=O)NCCN4CCOCC4)nn3c2C)cc1 -0.11%
COC(=O)c1ccc(NC(=O)C(C)N2C(=O)c3ccccc3C2=O)cc1 (stereo unspecified) -0.71%
COc1ccc(Nc2oc(-c3ccccc3Cl)nc2C#N)cc1 2%
C=CCn1c(Oc2ccc(C(=O)OC)cc2)nc2c1c(=O)n(C)c(=O)n2C 0.25%
CCOc1ccc(C(O)Cn2c(=N)n(CCN3CCCCC3)c3ccccc32)cc1 (stereo unspecified) -0.63%

— PubChem BioAssay AID864 (The Scripps Research Institute Molecular Screening Center, 2007)
